From PubChem BioAssay
Calls of active or inactive are those of the source. Unless noted, how the calls were made is not given here.

Experiments:
[1] = resazurin metabolic signal in HepG2 cells – cell-based, resazurin fluorescence, 24 h, PK04 Diversity Set, profiling panel (AID 1172); settings: HepG2 viability, higher = more signal; further: test concentration not given here
[2] = budding yeast growth changes without added modifier – OD600, strain BY4716, 24 h, basal condition, primary screen (AID 1173); settings: S. cerevisiae BY4716 growth, OD600, 24 h; higher = more signal, called active from +8 up or from −8 down
[3] = viability profiling in MM1S myeloma cells – cell-based, resazurin fluorescence, basal, 24 h, PK04 Diversity Set, profiling panel (AID 1174); settings: higher = more signal, called active from +8 up or from −8 down;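 further: MM1S multiple myeloma cell line; test concentration not given here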
[4] = biological target: Dihydroorotate dehydrogenase (quinone), mitochondrial (Plasmodium falciparum (isolate 3D7)) (UniProt Q08210); test: inhibition of P. falciparum DHODH – biochemical, C-terminal His tag, absorbance 600 nm, primary screen (AID 1175); settings: PfDHODH enzyme, DCIP absorbance 600 nm; higher = more signal, called active from +8 up or from −8 down;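 further: recombinant parasite enzyme with a five histidine tag at its C terminus; test concentration not given here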
Chain of Dihydroorotate dehydrogenase (quinone), mitochondrial (Plasmodium falciparum (isolate 3D7)) (Q08210 whole entry, looked up): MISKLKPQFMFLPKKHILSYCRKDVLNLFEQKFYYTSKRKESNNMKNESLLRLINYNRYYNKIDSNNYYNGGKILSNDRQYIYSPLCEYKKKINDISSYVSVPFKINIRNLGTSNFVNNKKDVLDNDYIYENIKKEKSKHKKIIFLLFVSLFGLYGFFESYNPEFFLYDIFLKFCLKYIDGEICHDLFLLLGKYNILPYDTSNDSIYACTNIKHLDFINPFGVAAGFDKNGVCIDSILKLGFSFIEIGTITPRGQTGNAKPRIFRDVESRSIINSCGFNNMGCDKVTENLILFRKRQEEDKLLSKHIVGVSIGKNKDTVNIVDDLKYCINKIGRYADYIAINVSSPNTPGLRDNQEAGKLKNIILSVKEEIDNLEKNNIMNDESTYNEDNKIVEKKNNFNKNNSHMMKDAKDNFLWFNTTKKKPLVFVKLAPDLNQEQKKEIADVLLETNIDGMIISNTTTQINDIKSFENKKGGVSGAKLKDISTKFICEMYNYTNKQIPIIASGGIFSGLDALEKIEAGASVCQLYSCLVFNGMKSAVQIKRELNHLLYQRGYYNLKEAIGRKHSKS

[5] = inhibition of PAO1 biofilm formation – strain PAO1, LB-PBS medium, absorbance 600 nm, primary screen (AID 1176); further: test concentration not given here; settings: P. aeruginosa PAO1 growth/biofilm, A600, 12 h; higher = more signal
[6] = growth modulation of vineyard yeast isolate – strain RM11-1a, OD600, basal, 24 h, primary screen (AID 1177);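 further: cultures grown under basal conditions with no added stressor; test concentration not given here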; settings: S. cerevisiae RM11-1a growth, OD600, 24 h; higher = more signal, called active from +8 up or from −8 down
[7] = growth of efflux-deficient E. coli DRC39 – strain DRC39, OD650, 24 h, E. coli filamentation inducers, primary screen (AID 1178);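 further: growth measured as culture turbidity by optical density at 650 nm; test concentration not given here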; settings: E. coli DRC39 acrAB, higher = more signal, called active from +8 up or from −8 down
[8] = growth of efflux-deficient E. coli DRC39 – strain DRC39, OD650, 48 h, E. coli filamentation inducers, primary screen (AID 1179);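 further: screen aims at cell division blockers that make cells filament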; settings: E. coli DRC39 delta-acrAB growth, higher = more signal, called active from +8 up or from −8 down
[9] = viability profiling in RPMI8226 myeloma cells – cell-based, resazurin fluorescence, basal, 24 h, PK04 Diversity Set, profiling panel (AID 1180); settings: higher = more signal;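 further: RPMI8826 multiple myeloma cell line at 5000 cells per well; test concentration not given here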
[10] = biological target: E3 ubiquitin-protein ligase XIAP (Homo sapiens) (UniProt P98170); test: small molecules binding XIAP protein – biophysical, small-molecule microarray, fluorescence 635 nm, primary screen (AID 1181); settings: higher = more signal;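 further: score merges 667 nm emission and signal to noise over triplicate slides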
Chain of E3 ubiquitin-protein ligase XIAP (Homo sapiens) (P98170 whole entry, looked up): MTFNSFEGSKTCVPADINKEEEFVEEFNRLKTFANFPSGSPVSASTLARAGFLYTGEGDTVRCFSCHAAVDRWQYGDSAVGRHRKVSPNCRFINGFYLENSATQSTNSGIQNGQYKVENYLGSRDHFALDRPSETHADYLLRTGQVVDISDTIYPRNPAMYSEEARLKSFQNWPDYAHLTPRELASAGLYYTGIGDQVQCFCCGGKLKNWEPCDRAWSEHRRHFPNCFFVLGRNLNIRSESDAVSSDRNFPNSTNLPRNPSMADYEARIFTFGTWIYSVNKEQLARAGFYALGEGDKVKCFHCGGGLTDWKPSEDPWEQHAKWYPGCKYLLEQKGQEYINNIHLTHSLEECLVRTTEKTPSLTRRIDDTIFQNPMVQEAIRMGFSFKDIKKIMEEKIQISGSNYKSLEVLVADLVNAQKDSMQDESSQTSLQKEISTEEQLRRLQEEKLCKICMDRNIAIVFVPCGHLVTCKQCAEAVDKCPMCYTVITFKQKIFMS

| SMILES | z-score [1] | z-score [2] | z-score [3] | composite z-score [4] | z-score [5] | z-score [6] | z-score [7] | z-score [8] | z-score [9] | composite z-score [10] |
| --- | --- | --- | --- | --- | --- | --- | --- | --- | --- | --- |
| CC(C)N1CC=CC23O[C@@H]4C=CCCOC(=O)C4[C@H]2C(=O)N(CCCO)[C@@H]3C1=O (stereo not given in full) | 1.12 | -0.951 (inactive) | 0.348 (inactive) | -0.926 (inactive) | -0.276 (inactive) | 0.0977 (inactive) | -0.463 (inactive) | 0.32 (inactive) | -0.114 | 0.152 |
| COc1cc(OC)c(C(O)C2C=CC3C(=O)N(Cc4ccccc4)C(=O)C3N2n2cnnc2)cc1Br (stereo not given) | -0.797 | -8.67 (active) | -0.982 (inactive) | -0.552 (inactive) | -0.169 (inactive) | -3.92 (inactive) | -0.514 (inactive) | -0.905 (inactive) | -1.21 | 0.197 |
| C=C(/C(=C/C[C@H](OC(=O)c1ccncc1)c1ccc(CO)o1)c1cnc2ccccc2c1)C(C)C | -0.0499 | -1.2 (inactive) | -0.0537 (inactive) | -7.44 (inactive) | 1.16 (inactive) | 0.481 (inactive) | 0.586 (inactive) | 0.0868 (inactive) | 0.601 | -0.0749 |
| CCCC#C[Si](O[C@H](CC)c1cn([C@H](C)c2ccccc2)nn1)(C(C)C)C(C)C | 0.186 | -12.9 (active) | -0.098 (inactive) | 0.738 (inactive) | -0.677 (inactive) | 0.75 (inactive) | 1.4 (inactive) | 1.06 (inactive) | 1.29 | 0.274 |
| O=C1CS(=O)(=O)C(c2cccc([N+](=O)[O-])c2)N1c1ccccc1 (stereo not given) | 0.946 | -1.3 (inactive) | 0.973 (inactive) | -1.21 (inactive) | 0.627 (inactive) | -0.818 (inactive) | 1.16 (inactive) | 1.21 (inactive) | 0.511 | 0.0055 |
| CCCC[C@@H]1C[C@H]1[C@@H](NC(=O)c1cccs1)c1ccccc1C(F)(F)F | -0.119 | 0.866 (inactive) | -0.186 (inactive) | -0.271 (inactive) | 0.591 (inactive) | 0.742 (inactive) | -0.561 (inactive) | -0.469 (inactive) | 0.276 | 0.99 |
| Oc1ccc2cc[n+](Cc3cc4c(cc3Br)OCO4)cc2c1 | -0.269 | -0.72 (inactive) | -0.526 (inactive) | -0.625 (inactive) | -0.159 (inactive) | 1.31 (inactive) | 0.364 (inactive) | 0.161 (inactive) | -0.135 | -0.281 |
| C[C@@H]1NC(=O)[C@@H](Cc2ccccc2)NC(=O)[C@@]23C(=O)N[C@@H](Cc4ccccc4)C2[C@H](C)[C@@]2(C)O[C@H]2C3/C=C/C/C=C\CNC1=O (stereo not given in full) | -1.2 | 0.318 (inactive) | 0.0992 (inactive) | 0.0303 (inactive) | 0.413 (inactive) | 0.652 (inactive) | -0.811 (inactive) | -0.863 (inactive) | 0.329 | -0.0138 |
| CCCNC(=O)[C@@]1(C)c2ccccc2C(=O)N(c2ccc(C)cn2)[C@H]1c1ccc(CO)cc1 | -0.112 | -0.397 (inactive) | 0.268 (inactive) | -0.281 (inactive) | 0.484 (inactive) | -0.306 (inactive) | -0.398 (inactive) | -0.586 (inactive) | -0.388 | -0.127 |
| CC#CCO[Si](C#Cc1ccccc1)(C(C)C)C(C)C | -0.112 | -15.6 (active) | -0.632 (inactive) | 0.108 (inactive) | 0.219 (inactive) | 0.201 (inactive) | -0.244 (inactive) | -0.032 (inactive) | -0.67 | -0.127 |
